Data: ChEMBL document CHEMBL5724796, “Tm Shift (DSF) assay results for EUbOPEN Chemogenomics Library” (2024)
Residues, ends and D or L forms follow the SMILES beside them. *: point of attachment. Boc = CC(C)(C)OC(=O)*

What was measured:
Conditions in all cases: Compound concentration 20.0 uM
[1] = biological target: Tyrosine-protein kinase ABL1 (Homo sapiens) (UniProt P00519)
[2] = biological target: Bromodomain-containing protein 4 (Homo sapiens) (UniProt O60885)
[3] = biological target: Cyclin-dependent kinase 2 (Homo sapiens) (UniProt P24941)
[4] = biological target: Casein kinase I isoform delta (Homo sapiens) (UniProt P48730)
Sequence of Casein kinase I isoform delta (Homo sapiens) (P48730 whole entry, looked up, canonical isoform): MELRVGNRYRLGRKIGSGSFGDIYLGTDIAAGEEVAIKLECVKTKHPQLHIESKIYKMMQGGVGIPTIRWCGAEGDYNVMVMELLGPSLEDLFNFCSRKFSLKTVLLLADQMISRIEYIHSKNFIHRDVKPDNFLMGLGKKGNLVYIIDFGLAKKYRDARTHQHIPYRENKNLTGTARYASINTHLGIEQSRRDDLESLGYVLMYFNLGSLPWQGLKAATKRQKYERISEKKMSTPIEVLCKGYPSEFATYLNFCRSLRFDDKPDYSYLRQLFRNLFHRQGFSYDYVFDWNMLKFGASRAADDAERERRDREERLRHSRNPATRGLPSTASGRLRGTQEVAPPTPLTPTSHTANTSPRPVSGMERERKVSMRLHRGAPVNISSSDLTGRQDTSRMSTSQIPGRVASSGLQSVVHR

[5] = biological target: Glycogen synthase kinase-3 beta (Homo sapiens) (UniProt P49841)
Sequence of Glycogen synthase kinase-3 beta (Homo sapiens) (P49841 whole entry, looked up): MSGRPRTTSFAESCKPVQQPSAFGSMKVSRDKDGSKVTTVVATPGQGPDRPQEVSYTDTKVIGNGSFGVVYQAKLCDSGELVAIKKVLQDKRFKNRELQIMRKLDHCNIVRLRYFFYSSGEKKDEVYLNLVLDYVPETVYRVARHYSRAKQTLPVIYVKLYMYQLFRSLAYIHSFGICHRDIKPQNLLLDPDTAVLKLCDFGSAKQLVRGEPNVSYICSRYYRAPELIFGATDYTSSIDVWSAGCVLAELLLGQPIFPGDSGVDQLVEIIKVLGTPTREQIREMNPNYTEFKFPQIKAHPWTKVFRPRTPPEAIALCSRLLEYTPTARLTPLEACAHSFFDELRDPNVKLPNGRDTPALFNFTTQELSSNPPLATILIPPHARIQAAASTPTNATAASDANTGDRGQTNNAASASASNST

[6] = biological target: Mitogen-activated protein kinase 1 (Homo sapiens) (UniProt P28482)
Sequence of Mitogen-activated protein kinase 1 (Homo sapiens) (P28482 whole entry): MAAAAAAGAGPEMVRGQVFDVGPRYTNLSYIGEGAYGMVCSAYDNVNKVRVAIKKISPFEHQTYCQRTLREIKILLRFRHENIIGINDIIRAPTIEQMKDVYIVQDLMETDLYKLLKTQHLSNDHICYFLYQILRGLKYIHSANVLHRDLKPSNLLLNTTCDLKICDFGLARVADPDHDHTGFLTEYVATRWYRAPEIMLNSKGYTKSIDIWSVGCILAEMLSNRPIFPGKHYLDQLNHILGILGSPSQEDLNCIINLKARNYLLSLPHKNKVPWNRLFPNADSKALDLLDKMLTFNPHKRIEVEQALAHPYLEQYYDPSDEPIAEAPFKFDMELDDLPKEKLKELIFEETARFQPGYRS

[7] = biological target: T1, Aurora kinase A (Homo sapiens) (UniProt O14965)
T1 sequence (whole entry): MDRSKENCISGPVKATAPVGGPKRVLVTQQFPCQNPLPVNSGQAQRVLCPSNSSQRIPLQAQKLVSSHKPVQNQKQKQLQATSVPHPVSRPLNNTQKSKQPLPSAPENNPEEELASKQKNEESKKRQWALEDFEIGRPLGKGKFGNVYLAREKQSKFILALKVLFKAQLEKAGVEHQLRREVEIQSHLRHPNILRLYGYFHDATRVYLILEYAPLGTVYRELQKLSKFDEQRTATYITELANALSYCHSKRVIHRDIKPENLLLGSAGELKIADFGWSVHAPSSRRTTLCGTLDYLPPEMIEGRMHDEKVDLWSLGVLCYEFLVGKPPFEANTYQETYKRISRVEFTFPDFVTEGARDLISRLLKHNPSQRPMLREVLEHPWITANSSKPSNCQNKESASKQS

[8] = biological target: T2, Transcription intermediary factor 1-alpha (Homo sapiens) (UniProt O15164)
T2 sequence (whole entry): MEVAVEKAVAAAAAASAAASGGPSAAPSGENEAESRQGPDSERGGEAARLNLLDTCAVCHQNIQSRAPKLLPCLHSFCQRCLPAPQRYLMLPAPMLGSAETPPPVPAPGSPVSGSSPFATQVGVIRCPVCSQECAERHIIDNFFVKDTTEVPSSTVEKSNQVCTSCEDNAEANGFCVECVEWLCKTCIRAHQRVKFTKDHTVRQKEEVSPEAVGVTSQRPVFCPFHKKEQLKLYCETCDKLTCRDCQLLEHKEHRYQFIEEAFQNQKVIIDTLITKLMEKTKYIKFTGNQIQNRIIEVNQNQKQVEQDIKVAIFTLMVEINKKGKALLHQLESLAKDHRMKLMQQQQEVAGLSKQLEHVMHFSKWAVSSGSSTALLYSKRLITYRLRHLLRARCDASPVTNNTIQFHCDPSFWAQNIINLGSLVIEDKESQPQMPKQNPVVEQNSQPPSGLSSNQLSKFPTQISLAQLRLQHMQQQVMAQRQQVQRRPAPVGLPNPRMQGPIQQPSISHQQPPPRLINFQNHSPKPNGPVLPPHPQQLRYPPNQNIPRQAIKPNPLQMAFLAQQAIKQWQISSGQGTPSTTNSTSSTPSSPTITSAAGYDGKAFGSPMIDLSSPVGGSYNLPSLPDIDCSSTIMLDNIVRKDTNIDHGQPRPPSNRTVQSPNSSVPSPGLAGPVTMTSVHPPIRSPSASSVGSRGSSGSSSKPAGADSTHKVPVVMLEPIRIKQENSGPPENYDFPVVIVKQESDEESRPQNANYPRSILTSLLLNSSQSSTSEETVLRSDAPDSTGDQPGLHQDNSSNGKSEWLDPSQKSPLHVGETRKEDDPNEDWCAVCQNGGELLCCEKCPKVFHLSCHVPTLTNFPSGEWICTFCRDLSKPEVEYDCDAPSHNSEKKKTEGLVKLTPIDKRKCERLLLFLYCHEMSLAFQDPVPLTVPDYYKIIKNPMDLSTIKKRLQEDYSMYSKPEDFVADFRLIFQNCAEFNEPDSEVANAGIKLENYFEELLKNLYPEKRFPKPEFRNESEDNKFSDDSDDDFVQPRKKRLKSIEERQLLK

Sequence of Tyrosine-protein kinase ABL1 (Homo sapiens) (P00519 whole entry): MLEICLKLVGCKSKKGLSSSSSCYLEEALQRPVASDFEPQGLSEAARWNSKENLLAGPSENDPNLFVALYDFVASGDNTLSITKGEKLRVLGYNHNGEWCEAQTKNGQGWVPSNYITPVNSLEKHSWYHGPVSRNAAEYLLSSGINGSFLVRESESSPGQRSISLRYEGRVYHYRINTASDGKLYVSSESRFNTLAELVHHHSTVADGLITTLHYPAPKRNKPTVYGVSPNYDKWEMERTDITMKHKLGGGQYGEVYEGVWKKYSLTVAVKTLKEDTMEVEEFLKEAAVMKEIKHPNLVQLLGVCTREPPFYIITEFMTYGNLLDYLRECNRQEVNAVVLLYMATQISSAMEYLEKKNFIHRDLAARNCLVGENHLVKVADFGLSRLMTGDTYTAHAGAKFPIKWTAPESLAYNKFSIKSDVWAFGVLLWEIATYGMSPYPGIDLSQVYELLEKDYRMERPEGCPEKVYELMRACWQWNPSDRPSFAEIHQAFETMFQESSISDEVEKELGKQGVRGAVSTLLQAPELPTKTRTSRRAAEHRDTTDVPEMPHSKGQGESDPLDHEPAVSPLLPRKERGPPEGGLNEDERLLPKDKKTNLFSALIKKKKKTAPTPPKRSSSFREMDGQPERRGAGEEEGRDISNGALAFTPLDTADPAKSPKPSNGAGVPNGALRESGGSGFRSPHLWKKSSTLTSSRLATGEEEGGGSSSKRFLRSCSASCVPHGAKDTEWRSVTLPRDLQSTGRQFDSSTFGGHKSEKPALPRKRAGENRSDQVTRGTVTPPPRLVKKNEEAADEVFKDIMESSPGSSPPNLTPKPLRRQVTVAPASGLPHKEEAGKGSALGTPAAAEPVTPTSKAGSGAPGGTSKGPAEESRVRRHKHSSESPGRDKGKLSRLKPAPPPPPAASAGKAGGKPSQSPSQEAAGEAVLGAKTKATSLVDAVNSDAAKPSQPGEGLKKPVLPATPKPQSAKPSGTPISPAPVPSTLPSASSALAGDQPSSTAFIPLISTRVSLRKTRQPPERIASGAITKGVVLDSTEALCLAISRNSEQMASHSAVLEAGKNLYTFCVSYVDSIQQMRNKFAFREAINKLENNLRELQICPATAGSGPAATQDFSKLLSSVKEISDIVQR

Structure (SMILES)	ΔTm [1]	ΔTm [2]	ΔTm [3]	ΔTm [4]	ΔTm [5]	ΔTm [6]	ΔTm [7]	ΔTm [8]
O=C(Nc1ccccc1C(=O)O)c1cc(S(=O)(=O)c2ccccc2)ccc1Cl	0.57 °C	-2.4 °C	0.28 °C	-0.33 °C	0.26 °C	0.08 °C	-2.26 °C	1.1 °C
COc1ccccc1C(=O)Nc1cc2c(cc1N1CCNC[C@H]1C)n(C)c(=O)n2C	0.51 °C	1.74 °C	0.17 °C	0.91 °C	0.41 °C	0.25 °C	-0.29 °C	0.27 °C
Cc1nc(-c2cnn(C)c2-c2ccc(C(F)(F)F)cn2)c2c(N3CCC3)ncnn12	0.74 °C	-3.11 °C	0.08 °C	-0.17 °C	-0.34 °C	0.1 °C	-2.46 °C	0.34 °C
O=[N+]([O-])c1ccc(CSc2ncnc3c2ncn3[C@@H]2O[C@H](CO)[C@@H](O)[C@H]2O)cc1	-0.08 °C	-1.24 °C	-0.1 °C	-0.39 °C	-0.67 °C	0.1 °C	-1.6 °C	-0.18 °C
COc1cccc(-c2nccc3c2CN(c2ccccc2)C3=O)c1	0.76 °C	-1.35 °C	-1.3 °C	0.41 °C	-2.56 °C	-4.49 °C	-4.93 °C	-1.44 °C
CC(=O)N1CCc2c(c(N3CCCc4cc(-c5cnn(C)c5)c(C(F)F)cc43)nn2C2CCOCC2)C1	0.45 °C	0.99 °C	-0.16 °C	0.23 °C	-0.52 °C	-0.44 °C	-1.07 °C	-1.11 °C
C[C@H](Nc1cc(Cl)nc2c1cnn2[C@@H]1O[C@H](COP(=O)(O)CP(=O)(O)O)[C@@H](O)[C@H]1O)c1ccccc1F	1.24 °C	-1.43 °C	-0.1 °C	0.27 °C	1 °C	-0.38 °C	1.74 °C	-0.82 °C
Nc1cccc(Nc2ncc(-c3ccc(Cl)cc3)o2)c1	9.33 °C	0.39 °C	9.01 °C	0.43 °C	7.51 °C	0.54 °C	6.87 °C	-0.45 °C
O=C(O)[C@@H]1CCCN(C(=O)n2cnc(-c3ccc(-c4cnc(N5CCOCC5)nc4)cc3)n2)[C@H]1c1ccccc1	0.15 °C	-1.06 °C	-1.79 °C	1.27 °C	-3.37 °C	0.69 °C	-5.07 °C	0 °C
CN(C)CCCCC(=O)Nc1ccc(NC(=S)NC(=O)c2ccc(C(C)(C)C)cc2)cc1	0.43 °C	-4.74 °C	0.19 °C	0.69 °C	1.54 °C	0.13 °C	-2.09 °C	-0.79 °C
CCCC(NC(=O)C(CC(C)C)NC(=O)OCc1ccccc1)C(=O)C(=O)NCc1ccccn1 (racemic)	0.33 °C	-1.67 °C	-0.66 °C	0.03 °C	-0.68 °C	-0.49 °C	-1.04 °C	-0.95 °C
Nc1ccccc1NC(=O)c1ccc(CNC(=O)OCc2cccnc2)cc1	0.63 °C	-1.69 °C	0.81 °C	0.33 °C	-0.75 °C	0.21 °C	0.05 °C	-1.42 °C
CC(C)[C@H](NC(=O)[C@H](CCC(=O)O)NC(=O)[C@H](C)NC(=O)OC(C)(C)C)C(=O)N[C@H](C=O)CC(=O)O (Boc-AEVD-aldehyde)	0.28 °C	-2.26 °C	-0.28 °C	-0.09 °C	-1.03 °C	-0.49 °C	-1.35 °C	-0.84 °C
COc1cc2c(NCC3CCN(C)CC3)cc(-c3ccc(C)o3)nc2cc1OCCCN1CCCC1	-0.17 °C	-1.85 °C	0.22 °C	0.3 °C	-1.71 °C	0.07 °C	0.46 °C	-1.43 °C
NCCOCCOCCNC(=O)Cc1ccc(Nc2nc(NCc3ccc(F)cc3)nc(NCC3CCCCC3)n2)cc1	0.61 °C	-3.77 °C	0.63 °C	0.54 °C	0 °C	0.37 °C	-2.14 °C	-0.27 °C
Nc1ccccc1NC(=O)CCCCCC(=O)Nc1ccccc1	0.27 °C	-2.09 °C	0.5 °C	0.04 °C	-0.05 °C	0.2 °C	-0.94 °C	-0.62 °C
CC(C)(O)c1ccc(N2Cc3c(ccnc3-c3ccc(F)cc3OCC(F)(F)F)C2=O)cc1	1.61 °C	-2.56 °C	-1.07 °C	0.07 °C	0.38 °C	-10.3 °C	1.43 °C	-1.06 °C
Cc1cc(C)nc(SCC(=O)Nc2ncc(Cc3cccc4ccccc34)s2)n1	1.25 °C	-0.67 °C	0.38 °C	5.19 °C	-0.21 °C	-4.06 °C	-1.18 °C	5.54 °C
CC(C)(OCc1cc(-c2cccc(OC3CC3)c2)n(-c2ccccc2Cl)n1)C(=O)O	0.39 °C	-3.91 °C	-0.19 °C	0.08 °C	0.42 °C	0.09 °C	-2.34 °C	-0.77 °C
COC(=O)c1ccc(CN2CCC(O)(Cn3cnc4c(-c5ccc(CN)cc5)n(C)nc4c3=O)CC2)c(Cl)c1	0.48 °C	-3.34 °C	-0.1 °C	-0.28 °C	-0.1 °C	0.15 °C	-1.56 °C	2.14 °C
COc1cc([C@@H]2Oc3c(O)cc([C@H]4Oc5cc(O)cc(O)c5C(=O)[C@@H]4O)cc3[C@H]2CO)ccc1O	0.61 °C	-1.83 °C	0.16 °C	0.36 °C	3.53 °C	0.13 °C	-1.74 °C	1.87 °C
O=C(O)CCNc1cc(N2CCc3ccccc3CC2)nc(-c2cccnc2)n1	0.76 °C	-1.28 °C	0.04 °C	0.2 °C	-0.02 °C	-0.29 °C	2.29 °C	-0.51 °C
Cc1cnc(-c2ccccc2C(C)C)nc1NCc1ccc(-n2ccnn2)cc1	0.32 °C	-1.87 °C	-0.07 °C	-7.36 °C	0.1 °C	0.55 °C	-2.6 °C	-0.58 °C
CN(CC[C@@H](Oc1ccc(-c2ccccc2)cc1)c1ccc(F)cc1)CC(=O)O	0.28 °C	-0.22 °C	-0.22 °C	0.15 °C	-0.98 °C	0.32 °C	-1.2 °C	2.77 °C
NC(=O)C1CCCc2c1[nH]c1ccc(Cl)cc21 (stereo not given)	0.6 °C	-2.56 °C	0.2 °C	-0.38 °C	0.62 °C	0.17 °C	-0.98 °C	-0.37 °C
CCC(CC)(NC(=O)C(C)C)C(=O)N[C@@H](CCCNC(=N)N)C(=O)NC1(C(=O)NC(c2ccc(F)cc2)c2ccc(F)cc2)CCCC1	0.63 °C	-1.92 °C	-0.27 °C	0.35 °C	-0.5 °C	-0.02 °C	-0.05 °C	-1.17 °C
Cc1ccsc1C(=CCCN1CCC[C@@H](C(=O)O)C1)c1sccc1C	0.26 °C	0.65 °C	0.86 °C	-0.21 °C	-0.18 °C	0.16 °C	-1.21 °C	0.76 °C
COc1ccc(C2C(C#N)=C(N)OC3=C2C(=O)CC(c2cccc4ccccc24)C3)cc1 (stereo not given)	0.45 °C	-2.45 °C	-0.04 °C	-0.36 °C	-0.68 °C	0.85 °C	-1.95 °C	1.45 °C
COC1CCN(C(=O)c2cc(Cc3n[nH]c(=O)c4ccccc34)ccc2F)CC1	0.56 °C	-2.02 °C	0.16 °C	-0.31 °C	0.09 °C	0.51 °C	-2.39 °C	-0.67 °C
CC(=O)N[C@@H](CCCCNC(=O)CSCCNC(=O)CCNC(=O)[C@H](O)C(C)(C)COP(=O)(O)OP(=O)(O)OC[C@H]1O[C@@H](n2cnc3c(N)ncnc32)[C@H](O)[C@@H]1OP(=O)(O)O)C(N)=O	0.23 °C	-2 °C	-0.07 °C	-0.41 °C	-0.08 °C	-0.01 °C	-0.37 °C	1.51 °C
